In assay [1] the target is Cytochrome P450 1A2 (Homo sapiens) (UniProt P05177). The assay is described as follows: p450-cyp1a2 (AID 410; calls by dose curve). In a few lines: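 Inhibition was calculated relative to 57 uM furafylline (full inhibition). The reaction used human CYP1A2 at 20nM with Luciferin-ME at its Km, 100uM, driven by an NADPH-regenerating system for 60 min at room temperature.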
The target of assay [2] is Glucocorticoid receptor (Homo sapiens) (UniProt P04150). Nature of the assay: GR-EFC Redistribution (AID 451; calls by dose curve; note: potency is the fitted concentration of half-maximal effect). Conditions: CHO-K1 GR-EFC translocation, beta-gal luminescence, 2 h. In a few lines:
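Translocation of GR-ED fusion to nuclear EA restores b-gal, read by luminescence after 1 h room-temperature detection. Engineered CHO-K1 biosensor cells, 1,000/well, exposed 2 h at 37 C to titrations up to 46 uM final.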

The target of assay [3] is Mitogen-activated protein kinase 10 (Mus musculus) (UniProt Q61831). Nature of the assay: JNK3 AlphaScreen Assay (AID 530; active = well fitted curve in either direction with a large enough effect, not every such curve was filed as active;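 note: kinase came from lysate of stimulated human HepG2 cells; signal reports phosphorylation of biotinylated GST-cJun 1-79 at Ser73 with 10 µM ATP; series mostly up to about 57 µM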). In a few lines:
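Room-temperature AlphaScreen kinase assay; pre-activated HepG2 lysate as JNK3 source, biotin-GST-cJun(1-79) substrate, 10 uM ATP, compound 15 min preincubation.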
Background: In Alpha technology, singlet oxygen from a donor bead excites a nearby acceptor bead.

For assay [4], the target named is 3',5'-cyclic-AMP phosphodiesterase 4B (Homo sapiens) (UniProt Q07343). Nature of the assay: qHTS Assay for Inhibitors of PDE-IV (AID 607; active = well fitted activation curve with a large enough effect in the main read-out, with a control signal flat, not every such curve was filed as active). In a few lines:
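ACTOne HEK293 cells carry a modified cAMP-gated CNG channel and express endogenous PDE4; plated 1000 cells/well, compounds up to 22.9 uM final. Membrane-potential dye fluorescence (ex 535/em 590) was read; parental cells received 10 uM forskolin + 100 uM RO 20-1724.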
In general terms: In qHTS, concentration-response curves come from the screen itself.

Assay [5] addresses Ubiquitin carboxyl-terminal hydrolase 1 (Homo sapiens) (UniProt O94782). Nature of the assay: Inhibitors of USP1/UAF1: Pilot qHTS (AID 504865). Note: nearly all actives have a fitted effect of over 35% in size. Note: potency is the fitted concentration of half-maximal effect. In a few lines: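 Enzyme-free wells gave the negative control, while test wells held 1nM USP1/UAF1 preincubated with compound for 15 min at room temperature. Ub-Rho at 150nM final started the reaction, and fluorescence at 480/540 nm was recorded kinetically.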

Assay [6] concerns the target DNA dC->dU-editing enzyme APOBEC-3G (Homo sapiens) (UniProt Q9HC16). The assay is described as follows: qHTS for inhibitors of Vif-A3G interactions: Validation (AID 588379). In a few lines:
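HeLa cells stably expressing Vif and A3G-eYFP, 700 cells/well, incubated overnight at 37 deg C, then exposed to compound overnight at 37 deg C. Inhibition of Vif-mediated degradation read as increased yellow fluorescence (Ex 488/Em 500-530) by laser-scanning cytometry.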

Assay [7] concerns Zika virus NS2B-NS3 protease. Nature of the assay: Primary screen GU AMC qHTS for Zika virus inhibitors (AID 1347154). Note: nearly all actives have a fitted effect of over 70% in size. In a few lines:
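Fluorogenic AMC-substrate cleavage by noncovalent NS2B-NS3 protease complex (25 nM, pH 8.0 Tris buffer with Tween 20) followed for 15 minutes at room temperature (~20% conversion). Percent inhibition from ex340/em450 signal change, fitted by 4-parameter Hill equation.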

In assay [8] the target is Glucocorticoid receptor (Homo sapiens) (UniProt P04150). The assay is described as follows: GR-GFP Redistribution (AID 450;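 active = compounds whose dose series gives a full or clear partial fitted curve of increased nuclear translocation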; note: potency is the fitted concentration of half-maximal effect). Conditions: U2OS GR-GFP nuclear translocation, laser cytometry, 2 h.
In assay [9] the target is Cytochrome P450 2C19 (Homo sapiens) (UniProt P33261). Nature of the assay: qHTS Assay for Inhibitors and Substrates of Cytochrome P450 2C19 (AID 899). Note: nearly all actives have a fitted effect of over 60% in size. Note: potency is the fitted concentration of half-maximal effect. In a few lines:
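5nM enzyme + 10uM Luciferin-H EGE (=KM), 50mM KPO4; cpd pin-transferred, 10 min 37C; NADPH regen, 60 min 37C; stopped w/ luciferin detection reagent, 20 min; luminescence. Normalized to 57uM ketoconazole (AC100).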

Assay [10] concerns the target Cytochrome P450 2D6 (Homo sapiens) (UniProt P10635). Nature of the assay: qHTS Assay for Inhibitors and Substrates of Cytochrome P450 2D6 (AID 891). Note: potency is the fitted concentration of half-maximal effect; nearly all actives have a fitted effect of over 60% in size. In a few lines: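 Human CYP2D6 (5 nM) with 30 uM Luciferin-ME EGE (at Km) in 100 mM KPO4, compound preincubated 10 min, then NADPH regeneration system for 60 min at room temperature. Luciferin read by luminescence; normalized to 1.43 uM quinidine.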

The target of assay [11] is Cytochrome P450 3A4 (Homo sapiens) (UniProt P08684). The assay is described as follows: qHTS Assay for Inhibitors and Substrates of Cytochrome P450 3A4 (AID 884). Note: potency is the fitted concentration of half-maximal effect; nearly all actives have a fitted effect of over 50% in size. In a few lines: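 20 nM human CYP3A4 with 25 uM Luciferin-PPXE (at KM) in 200 mM KPO4, preincubated 10 min with compound; NADPH regeneration started a 60 min RT reaction. Luciferin detected by luminescence, normalized to 57 uM ketoconazole as full inhibition.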

For assay [12] the target is unchanged. The assay is described as follows: qHTS Assay for Activators of Cytochrome P450 3A4 (AID 885). Note: nearly all actives have a fitted effect of over 65% in size. In a few lines:
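20nM CYP3A4 + 25uM Luciferin-PPXE (=KM), 200mM KPO4; cpd 10 min RT; NADPH regen, 60 min RT; stop w/ detection buffer, 20 min; luminescence. Normalized to 57 uM ketoconazole.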

Assay [13] addresses Cytochrome P450 2C9 (Homo sapiens) (UniProt P11712). The assay is described as follows: qHTS Assay for Inhibitors and Substrates of Cytochrome P450 2C9 (AID 883). Note: nearly all actives have a fitted effect of over 60% in size. In a few lines: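 Inhibition of CYP2C9 is scored as loss of luminescence, with 57uM sulphaphenazole defining 100% inhibition. Substrate Luciferin-H is used at 100uM, equal to its KM; enzyme at 10nM in 25mM KPO4, 60 min at 37C with NADPH regeneration.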

The nature of assay [14]: Confirmatory screen GU Rhodamine qHTS for Zika virus inhibitors qHTS (AID 1347157). Note: nearly all actives have a fitted effect of over 70% in size. In a few lines:
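In dose–response format, inhibition of unlinked protease (25 nM) was measured with 1.5 microM bis-peptide Rhodamine110 substrate. Aprotinin served as the intraplate control.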

A number with no mark means an inactive call. Results filed as inconclusive are left out. The source made the active and inactive calls. Unless noted, calls come from the whole dose curve; as a rule, active = well fitted curve in the direction sought with a large enough effect; inconclusive = small, poorly fitted or top-dose-only effect, or another doubt; inactive = no such curve, though single readings can be large; an effect the other way counts as inactive or inconclusive.

Ubiquitin carboxyl-terminal hydrolase 1 (Homo sapiens), sequence (O94782 whole entry, looked up): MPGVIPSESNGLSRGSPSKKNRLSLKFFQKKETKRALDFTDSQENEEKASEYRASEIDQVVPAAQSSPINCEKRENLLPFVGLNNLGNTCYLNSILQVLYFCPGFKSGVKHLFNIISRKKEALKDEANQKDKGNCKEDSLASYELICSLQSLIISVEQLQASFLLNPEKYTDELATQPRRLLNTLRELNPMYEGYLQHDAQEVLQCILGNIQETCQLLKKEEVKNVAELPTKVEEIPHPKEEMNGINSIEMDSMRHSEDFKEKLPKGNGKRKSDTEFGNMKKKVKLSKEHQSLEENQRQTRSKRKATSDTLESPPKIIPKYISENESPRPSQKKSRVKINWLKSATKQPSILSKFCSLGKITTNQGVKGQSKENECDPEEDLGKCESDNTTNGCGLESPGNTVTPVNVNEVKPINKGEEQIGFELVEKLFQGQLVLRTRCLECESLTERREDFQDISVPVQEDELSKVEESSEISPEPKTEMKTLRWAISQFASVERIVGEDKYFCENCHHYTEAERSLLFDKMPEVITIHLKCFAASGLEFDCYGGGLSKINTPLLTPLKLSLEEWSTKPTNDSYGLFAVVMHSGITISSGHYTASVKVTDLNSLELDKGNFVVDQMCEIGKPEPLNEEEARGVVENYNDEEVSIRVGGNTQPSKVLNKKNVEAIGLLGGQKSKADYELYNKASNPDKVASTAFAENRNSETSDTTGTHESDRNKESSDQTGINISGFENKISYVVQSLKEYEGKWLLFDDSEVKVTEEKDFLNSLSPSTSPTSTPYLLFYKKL
Glucocorticoid receptor (Homo sapiens), sequence (P04150 whole entry, looked up, the tested form may be a part): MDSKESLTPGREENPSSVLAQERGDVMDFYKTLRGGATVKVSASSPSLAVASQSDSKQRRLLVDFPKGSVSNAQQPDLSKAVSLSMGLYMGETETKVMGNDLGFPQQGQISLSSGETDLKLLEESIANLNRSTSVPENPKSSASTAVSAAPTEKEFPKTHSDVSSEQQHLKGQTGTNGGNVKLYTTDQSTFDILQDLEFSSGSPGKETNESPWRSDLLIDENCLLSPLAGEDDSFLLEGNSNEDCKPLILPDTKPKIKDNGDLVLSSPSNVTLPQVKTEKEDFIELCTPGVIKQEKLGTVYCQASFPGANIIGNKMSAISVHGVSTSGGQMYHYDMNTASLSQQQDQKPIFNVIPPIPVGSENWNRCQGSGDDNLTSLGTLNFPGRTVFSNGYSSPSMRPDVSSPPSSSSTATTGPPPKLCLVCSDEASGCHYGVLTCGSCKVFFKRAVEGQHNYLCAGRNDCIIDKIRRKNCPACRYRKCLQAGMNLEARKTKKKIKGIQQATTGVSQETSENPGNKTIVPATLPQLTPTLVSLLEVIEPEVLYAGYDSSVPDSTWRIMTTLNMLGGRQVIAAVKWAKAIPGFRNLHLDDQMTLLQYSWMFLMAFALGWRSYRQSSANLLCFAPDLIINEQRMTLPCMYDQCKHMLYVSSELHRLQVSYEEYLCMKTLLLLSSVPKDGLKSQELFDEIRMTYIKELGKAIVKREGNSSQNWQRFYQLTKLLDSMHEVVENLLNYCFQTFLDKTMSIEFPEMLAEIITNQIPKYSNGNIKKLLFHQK
DNA dC->dU-editing enzyme APOBEC-3G (Homo sapiens), sequence (Q9HC16 whole entry, looked up): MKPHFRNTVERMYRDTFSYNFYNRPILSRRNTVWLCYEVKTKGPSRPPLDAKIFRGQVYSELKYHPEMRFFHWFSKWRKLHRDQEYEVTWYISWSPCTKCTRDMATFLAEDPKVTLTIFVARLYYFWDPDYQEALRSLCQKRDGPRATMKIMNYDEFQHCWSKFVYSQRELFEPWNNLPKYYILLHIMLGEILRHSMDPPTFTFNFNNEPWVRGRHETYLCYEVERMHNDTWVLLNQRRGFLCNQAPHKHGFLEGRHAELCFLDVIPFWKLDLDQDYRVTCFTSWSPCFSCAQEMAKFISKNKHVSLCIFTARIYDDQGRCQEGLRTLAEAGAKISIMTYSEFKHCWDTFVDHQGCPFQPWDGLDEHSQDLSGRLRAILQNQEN
3',5'-cyclic-AMP phosphodiesterase 4B (Homo sapiens), sequence (Q07343 whole entry, looked up): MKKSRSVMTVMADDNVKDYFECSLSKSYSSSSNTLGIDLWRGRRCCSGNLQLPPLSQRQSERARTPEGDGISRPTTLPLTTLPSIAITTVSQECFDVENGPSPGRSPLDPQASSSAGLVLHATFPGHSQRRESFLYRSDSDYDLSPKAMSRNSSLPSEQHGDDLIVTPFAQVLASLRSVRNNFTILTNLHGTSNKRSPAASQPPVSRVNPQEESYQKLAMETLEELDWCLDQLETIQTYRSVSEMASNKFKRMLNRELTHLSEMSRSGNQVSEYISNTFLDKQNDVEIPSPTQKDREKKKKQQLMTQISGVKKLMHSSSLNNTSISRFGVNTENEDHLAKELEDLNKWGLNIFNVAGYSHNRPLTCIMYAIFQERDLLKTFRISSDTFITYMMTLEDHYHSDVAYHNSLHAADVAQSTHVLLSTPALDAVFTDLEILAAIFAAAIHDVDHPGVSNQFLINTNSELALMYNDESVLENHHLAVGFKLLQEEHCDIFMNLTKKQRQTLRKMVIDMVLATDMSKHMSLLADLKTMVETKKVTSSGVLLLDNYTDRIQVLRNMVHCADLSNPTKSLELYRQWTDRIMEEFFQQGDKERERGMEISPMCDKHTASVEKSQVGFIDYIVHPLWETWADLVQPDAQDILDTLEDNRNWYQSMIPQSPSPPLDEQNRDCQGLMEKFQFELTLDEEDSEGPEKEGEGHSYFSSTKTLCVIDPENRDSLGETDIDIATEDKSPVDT
Cytochrome P450 3A4 (Homo sapiens), sequence (P08684 whole entry, looked up): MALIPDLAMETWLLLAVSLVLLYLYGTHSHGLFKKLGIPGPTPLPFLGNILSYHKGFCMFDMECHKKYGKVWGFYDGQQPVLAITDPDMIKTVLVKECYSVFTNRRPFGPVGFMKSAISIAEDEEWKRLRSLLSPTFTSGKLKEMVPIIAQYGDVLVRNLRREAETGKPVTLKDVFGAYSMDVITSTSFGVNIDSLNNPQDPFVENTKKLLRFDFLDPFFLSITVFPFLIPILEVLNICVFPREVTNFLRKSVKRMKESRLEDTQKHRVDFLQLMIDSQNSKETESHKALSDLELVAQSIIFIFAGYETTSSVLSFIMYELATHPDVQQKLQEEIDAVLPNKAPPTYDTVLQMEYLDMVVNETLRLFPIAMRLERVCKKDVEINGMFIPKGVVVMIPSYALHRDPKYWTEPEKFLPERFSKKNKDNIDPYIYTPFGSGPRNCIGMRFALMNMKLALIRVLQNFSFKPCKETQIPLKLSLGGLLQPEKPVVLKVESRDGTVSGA
Cytochrome P450 2D6 (Homo sapiens), sequence (P10635 whole entry, looked up): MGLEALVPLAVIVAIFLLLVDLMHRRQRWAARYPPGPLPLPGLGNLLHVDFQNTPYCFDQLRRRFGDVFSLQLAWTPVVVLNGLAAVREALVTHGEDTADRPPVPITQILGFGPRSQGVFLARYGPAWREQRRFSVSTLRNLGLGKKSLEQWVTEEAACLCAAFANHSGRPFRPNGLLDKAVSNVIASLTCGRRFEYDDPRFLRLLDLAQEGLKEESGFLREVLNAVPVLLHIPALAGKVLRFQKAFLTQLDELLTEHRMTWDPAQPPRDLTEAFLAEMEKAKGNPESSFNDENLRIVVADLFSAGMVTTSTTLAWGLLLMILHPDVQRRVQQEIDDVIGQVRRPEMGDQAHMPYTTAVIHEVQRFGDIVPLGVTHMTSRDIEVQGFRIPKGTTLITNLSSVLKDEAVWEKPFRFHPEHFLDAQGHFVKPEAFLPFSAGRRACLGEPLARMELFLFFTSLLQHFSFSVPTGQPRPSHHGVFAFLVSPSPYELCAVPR
Cytochrome P450 2C9 (Homo sapiens), sequence (P11712 whole entry, looked up): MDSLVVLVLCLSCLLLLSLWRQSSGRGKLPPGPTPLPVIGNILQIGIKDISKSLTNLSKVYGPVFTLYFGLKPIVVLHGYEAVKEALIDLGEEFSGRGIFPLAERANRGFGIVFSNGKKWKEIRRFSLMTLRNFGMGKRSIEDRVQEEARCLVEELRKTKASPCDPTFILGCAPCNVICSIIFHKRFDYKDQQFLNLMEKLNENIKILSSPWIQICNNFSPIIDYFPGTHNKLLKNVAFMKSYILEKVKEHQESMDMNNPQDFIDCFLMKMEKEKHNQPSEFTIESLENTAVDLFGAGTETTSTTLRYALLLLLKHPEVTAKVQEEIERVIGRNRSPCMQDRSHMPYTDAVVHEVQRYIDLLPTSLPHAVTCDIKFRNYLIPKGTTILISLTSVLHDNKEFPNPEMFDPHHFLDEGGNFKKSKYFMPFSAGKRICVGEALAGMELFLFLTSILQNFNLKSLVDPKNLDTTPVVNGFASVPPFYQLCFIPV
Cytochrome P450 2C19 (Homo sapiens), sequence (P33261 whole entry, looked up): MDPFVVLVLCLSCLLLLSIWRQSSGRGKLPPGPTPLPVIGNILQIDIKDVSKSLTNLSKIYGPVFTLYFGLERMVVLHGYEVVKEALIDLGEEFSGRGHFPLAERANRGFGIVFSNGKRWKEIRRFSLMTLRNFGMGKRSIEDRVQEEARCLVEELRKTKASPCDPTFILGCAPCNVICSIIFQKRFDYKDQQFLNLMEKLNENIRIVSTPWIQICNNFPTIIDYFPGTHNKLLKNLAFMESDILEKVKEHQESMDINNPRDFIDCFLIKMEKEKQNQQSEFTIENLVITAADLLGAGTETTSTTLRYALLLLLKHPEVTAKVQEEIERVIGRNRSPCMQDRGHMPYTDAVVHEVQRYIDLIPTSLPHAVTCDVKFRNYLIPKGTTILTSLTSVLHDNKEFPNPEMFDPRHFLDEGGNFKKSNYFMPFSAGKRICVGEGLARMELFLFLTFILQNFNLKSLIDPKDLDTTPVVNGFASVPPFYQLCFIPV

In the case of `C[N+](C)(C)CCCCCNCC12CC3CC(CC(C3)C1)C2`, the Potency result in assay [1], in assay [3], in assay [4], in assay [5], in assay [6] and in assay [7] was “inactive” each time. In addition, the Potency in assay [2] was above 46 µM.

For the compound `N[C@H](C(=O)O)[C@@H]1[C@@H](C(=O)O)C1(F)F`, the Potency in [2] was above 46 µM. The Potency entry in assay [3], in assay [5], in [6] and in [7] was “inactive” in each case.

With `CCCCCCCCCCCCC(=O)N1CCCC[C@H]1CNC(=O)[C@@H](N)CCCCN`, the Potency was above 46 µM in assay [8], above 46 µM in [2], 7.94 µM (active) in [9] and 50.1 µM (active) in assay [5]. Besides, the Potency result in assay [4], in assay [6] and in [7] was “inactive” in each case.

For `CNc1ncnc2c1ncn2[C@H]1C[C@H](OP(=O)(O)O)[C@H](COP(=O)(O)O)O1`, the results for the Potency in assay [8], in [2] and in assay [10] were above 46 µM, above 46 µM and 5.01 µM (active), respectively. The Potency entry in assay [3], in [5], in assay [6] and in assay [7] was “inactive” each time.

`O=C(c1ccc2c(c1)OCO2)N1CCCCC1`: the Potency in assay [8] and in [2] was above 46 µM each time. Besides, the Potency entry in [3], in [4], in [5], in assay [6] and in [7] was “inactive” throughout.

For the compound `O=C1c2ccccc2C(Cc2ccncc2)(Cc2ccncc2)c2ccccc21`, the Potency was above 46 µM in assay [8] and 0.501 µM (active) in assay [11]. Besides, the Potency entry in assay [3], in assay [12], in [6] and in assay [7] was “inactive” throughout.

As for `CN(C)CCCSc1ccccc1NC(=O)/C=C\c1ccccc1`, the figures for the Potency in assay [8], in assay [2] and in [10] were above 46 µM, above 46 µM and 0.316 µM (active), respectively. Further, the Potency result in assay [13], in assay [9], in [5], in assay [6] and in assay [7] was “inactive” each time.

Take `CCCCCCCC/C=C\CCCCCCCC(=O)N[C@@H](CO)Cc1ccc(O)cc1`: the Potency was above 46 µM in assay [8], above 46 µM in [2], 0.126 µM (active) in assay [10] and 22.4 µM (active) in [5]. Further, the Potency entry in assay [13], in assay [12], in [6] and in assay [7] was “inactive” in each case.

As for `O=C(CNc1nnc(-c2ccc([S+](=O)([O-])N3CCCC3)cc2)n1-c1ccccc1)Nc1ccc(C(=O)O)cc1`, in assay [14], the Potency entry is “inactive”.

Values taken from PubChem BioAssay (NCATS).
